This passage reports Potency, activity change, negative = inhibition and outcome results from PubChem BioAssay (NCATS).

Test [1] is described as follows: qHTS for Inhibitors of the Functional Ribonucleoprotein Complex (vRNP) of Lassa (LASV) Arenavirus: LASV Primary Screen - GLuc reporter signal (AID 1347082; calls by dose curve; tested in HEK293 reporter line; further: nearly all actives have a fitted effect of over 60% in size; further: potency means the concentration at half of the fitted maximal effect; on activity change, negative = inhibition: on the % scale 0 is the no-effect control and ±100 the full control effect).
A short description of test [2]: qHTS for Inhibitors of the Functional Ribonucleoprotein Complex (vRNP) of Lassa (LASV) Arenavirus: Viability assay - alamar blue signal for LASV Primary Screen (AID 1347083; calls by dose curve; tested in HEK293 reporter line; further: nearly all actives have a fitted effect of over 80% in size; further: potency means the concentration at half of the fitted maximal effect). (In general: In qHTS, concentration-response curves come from the screen itself.)
Test [3] can be described thus: qHTS for Inhibitors of the Functional Ribonucleoprotein Complex (vRNP) of Lymphocytic Choriomeningitis Arenaviruses (LCMV): Viability assay - alamar blue signal for LCMV Primary Screen (AID 1347085; calls by dose curve; tested in HEK293 reporter line; further: nearly all actives have a fitted effect of over 80% in size; further: potency means the concentration at half of the fitted maximal effect).
Test [4] addresses Nucleoprotein (Lymphocytic choriomeningitis virus (strain Armstrong)) (UniProt P09992). As to the kind of experiment: qHTS for Inhibitors of the Functional Ribonucleoprotein Complex (vRNP) of Lymphocytic Choriomeningitis Arenaviruses (LCMV): LCMV Primary Screen - GLuc reporter signal (AID 1347086). Further: nearly all actives have a fitted effect of over 70% in size. Further: potency means the concentration at half of the fitted maximal effect. On activity change, negative = inhibition: on the % scale 0 is the no-effect control and ±100 the full control effect.
A short description of test [5]: Primary qHTS to identify inhibitors of SARS-CoV-2 cell entry (AID 1645846). Further: nearly all actives have a fitted effect of over 45% in size. Further: potency means the concentration at half of the fitted maximal effect. The settings on record: activity change, negative = inhibition: at 57.1 µM (top of the series) unless noted. The method, boiled down: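 Luminescence readout (Bright-Glo luciferase) 48 h after pseudoparticle addition. HEK293-ACE2 cells, 1500/well; compound pre-incubation 1 h; Normalized to spike PP and bald PP.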

In test [6] the target is Cytochrome P450 3A4 (Homo sapiens) (UniProt P08684). As to the kind of experiment: qHTS Assay for Activators of Cytochrome P450 3A4 (AID 885; active means well fitted curve in the direction sought with a large enough effect; an effect the other way counts as inactive or inconclusive; further: nearly all actives have a fitted effect of over 65% in size). An outline of the steps:
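Luminescent readout of luciferin formed from 25 uM Luciferin-PPXE (KM level) by 20 nM CYP3A4 in 200 mM KPO4, with 60 min NADPH-driven reaction at room temperature after 10 min compound exposure. Ketoconazole (57 uM) defined 100% inhibition.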

Test [7] addresses Alpha-galactosidase (Coffea arabica) (UniProt Q42656). As to the kind of experiment: Counterscreen for Glucocerebrosidase Inhibitors: qHTS Assay for Coffee Bean alpha-Galactosidase at pH 4.5 (AID 957; active means well fitted curve in the direction sought with a large enough effect; an effect the other way counts as inactive or inconclusive;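 further: plate controls were enzyme alone for no effect and no enzyme for full effect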). An outline of the steps:
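Enzyme is added first (2 nM final), then compounds titrated from 0.7 nM to 77 uM, then 80 uM 4-methylumbelliferyl alpha-D-galactopyranoside; after 20 min at room temperature a pH 10 NaOH/glycine stop precedes fluorescence reading at 365/440 nm.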
A general note: A counterscreen serves to expose hits that act by an unwanted route or on another target.

The nature of test [8]: MultiTox-Fluor Cytotoxicity Assay - LYMP1-002 - Dead Cells (AID 960; active means well fitted curve in the direction sought with a large enough effect; an effect the other way counts as inactive or inconclusive; further: potency means the concentration at half of the fitted maximal effect; nearly all actives have a fitted effect of over 60% in size). The method, boiled down: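 Cells were plated, rested 5 hr, then treated with compound dilution series for 16 hr at 37 C. After adding substrate reagent and 60 min at room temperature, dead-cell protease fluorescence gave concentration-response curves fitted by the Hill equation.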
Test [9] in a line: Cell Viability - LYMP1-003 - Assay at 40 hr (AID 964; active means well fitted curve in the direction sought with a large enough effect; an effect the other way counts as inactive or inconclusive; further: potency means the concentration at half of the fitted maximal effect; nearly all actives have a fitted effect of over 60% in size). The method, boiled down: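 Luminescent ATP signal (CellTiter-Glo) served as the viability read-out after 40 hr compound treatment of human lymphoblastoid LYMP1-003 cells at 37 C. Decreases in ATP were fitted with the Hill equation to give AC50.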
A short description of test [10]: Cell Viability - LYMP2-010 (AID 981; active means well fitted curve in the direction sought with a large enough effect; an effect the other way counts as inactive or inconclusive;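 further: potency means the concentration at half of the fitted maximal effect; cells exposed to compound for 24 hours at 37 °C; nearly all actives have a fitted effect of over 55% in size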). An outline of the steps: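 Steps: seed 2500 LYMP2-010 cells per well; incubate 5 hr at 37 C; add compound; incubate 24 hr at 37 C; add CellTiter-Glo, wait 30 min at room temperature; read luminescence. Concentration-response fitted to Hill equation for AC50.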
The nature of test [11]: Cell Viability - LYMP1-002 - Assay at 40 hr (AID 994; active means well fitted curve in the direction sought with a large enough effect; an effect the other way counts as inactive or inconclusive; further: potency means the concentration at half of the fitted maximal effect; nearly all actives have a fitted effect of over 60% in size). The method, boiled down: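 Cells are plated at 2500 per well and rested 5 hr at 37 C. Compounds are added and incubated 40 hr at 37 C. CellTiter-Glo reagent is added for 30 min at room temperature before luminescence is read.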
In test [12] the target is Alpha-galactosidase (Coffea arabica) (UniProt Q42656). Put plainly: Counterscreen for Glucocerebrosidase Inhibitors: qHTS Assay for Coffee Bean alpha-Galactosidase at pH 5.9 (AID 998; active means well fitted curve in the direction sought with a large enough effect; an effect the other way counts as inactive or inconclusive;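 further: plate controls were uninhibited enzyme for no effect and no-enzyme basal signal for full effect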). An outline of the steps: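 Fluorogenic 4-MU substrate hydrolysis, 80 uM substrate and 2 nM coffee bean alpha-galactosidase, pH 5.9 citrate buffer, 20 min at room temperature, then NaOH/glycine stop. Titration 0.7 nM–77 uM, normalized to no-enzyme and enzyme controls, AC50 via Hill equation.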
Chain of Alpha-galactosidase (Coffea arabica) (Q42656 whole entry, looked up): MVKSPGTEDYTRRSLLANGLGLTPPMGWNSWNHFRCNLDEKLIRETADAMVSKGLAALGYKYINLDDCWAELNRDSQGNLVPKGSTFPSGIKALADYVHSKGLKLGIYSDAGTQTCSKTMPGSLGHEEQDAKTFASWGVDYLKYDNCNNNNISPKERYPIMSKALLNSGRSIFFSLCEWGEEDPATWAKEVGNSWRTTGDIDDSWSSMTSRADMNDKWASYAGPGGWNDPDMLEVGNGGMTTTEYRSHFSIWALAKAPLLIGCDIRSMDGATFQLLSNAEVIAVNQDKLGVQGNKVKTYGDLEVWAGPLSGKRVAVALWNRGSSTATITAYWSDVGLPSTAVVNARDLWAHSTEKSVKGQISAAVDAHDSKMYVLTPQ

Test [13] concerns the target DNA repair nuclease/redox regulator APEX1 (Homo sapiens) (UniProt P27695). As to the kind of experiment: qHTS Validation Assay for Inhibitors of the Human Apurinic/apyrimidinic Endonuclease 1 (APE1) (AID 1705; active means well fitted curve in the direction sought with a large enough effect; an effect the other way counts as inactive or inconclusive; further: potency means the concentration at half of the fitted maximal effect). An outline of the steps:
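Human APE1 was preincubated with compound for 15 min at room temperature, then 50 nM (final) THF-abasic double-stranded DNA substrate bearing 5'-TAMRA and 3'-BHQ-2 was added. Incision-driven fluorescence rise (ex 525/em 598 nm) was read kinetically.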

Test [14] addresses Endonuclease 4 (Escherichia coli (strain K12)) (UniProt P0A6C1). Put plainly: Counterscreen for APE1 Inhibitors: qHTS Validation Assay for Inhibitors of Endonuclease IV (AID 1708; active means well fitted curve in the direction sought with a large enough effect; an effect the other way counts as inactive or inconclusive; further: on the % scale 0 is the no-effect control and ±100 the full control effect). The method, boiled down: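 Incision of a double-stranded 50 nM TAMRA/BHQ-2 abasic substrate was followed kinetically (525/598 nm, reads every 60 s) after 15 min enzyme–compound preincubation with 2 nM EndoIV in pH 7.5 Tris buffer with MgCl2, DTT and Tween-20; concentration-response format.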

The nature of test [15]: qHTS for differential inhibitors of proliferation of Plasmodium falciparum line W2 (AID 1883; active means well fitted curve in the direction sought with a large enough effect; an effect the other way counts as inactive or inconclusive;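 further: potency means the concentration at half of the fitted maximal effect; parasites grown with compound for 72 h before lysis and staining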). The settings on record: Potency: Plasmodium falciparum W2 proliferation inhibition.
The nature of test [16]: Cytometry Cell-Based qHTS for Inhibitors of the mTORC1 Signaling Pathway in MEF cells (AID 2668; active means well fitted curve in the direction sought with a large enough effect; an effect the other way counts as inactive or inconclusive; further: potency means the concentration at half of the fitted maximal effect). The method, boiled down:
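WT MEFs (Tsc2-/-, p53-/- stably re-expressing WT Tsc2) in DMEM + 10% FBS received compounds 24 hrs after plating, for 24 hrs at 37 degree Celsius. Fixed cells stained with Alexa-488 anti-phospho-rpS6 Ser235/236 and propidium iodide; laser-scanning cytometry read-out.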

Test [17] is described as follows: Validation screen for inhibitors of Lassa infection (AID 463096). Further: potency means the concentration at half of the fitted maximal effect. On activity change, negative = inhibition: on the % scale 0 is the no-effect control and ±100 the full control effect.
Test [18] concerns the target Thioredoxin reductase 1, cytoplasmic (Rattus norvegicus) (UniProt O89049). Put plainly: qHTS Assay for Inhibitors of Mammalian Selenoprotein Thioredoxin Reductase 1 (TrxR1) (AID 488773; active means well fitted curve in the direction sought with a large enough effect; an effect the other way counts as inactive or inconclusive; further: potency means the concentration at half of the fitted maximal effect; nearly all actives have a fitted effect of over 40% in size). The settings on record: Potency: inhibition. An outline of the steps:
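Inhibition is scored from the loss of NADPH fluorescence between first and last reads of an 8-min kinetic run. Selenite (400 uM) was the substrate, added after 15 min compound preincubation at room temperature.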

For test [19], the target named is Flap endonuclease 1 (Homo sapiens) (UniProt P39748). As to the kind of experiment: qHTS Validation Assay for the Inhibitors of Human Flap endonuclease 1 (FEN1) (AID 488816; active means well fitted curve in the direction sought with a large enough effect; an effect the other way counts as inactive or inconclusive; further: potency means the concentration at half of the fitted maximal effect). The method, boiled down: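 qHTS format: compounds and 10 nM FEN1 incubated 15 min at room temperature before adding 50 nM substrate. Cleavage followed by reads at 0 and 15 min; normalized data fitted to a four-parameter Hill curve.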
Chain of Flap endonuclease 1 (Homo sapiens) (P39748 whole entry, looked up): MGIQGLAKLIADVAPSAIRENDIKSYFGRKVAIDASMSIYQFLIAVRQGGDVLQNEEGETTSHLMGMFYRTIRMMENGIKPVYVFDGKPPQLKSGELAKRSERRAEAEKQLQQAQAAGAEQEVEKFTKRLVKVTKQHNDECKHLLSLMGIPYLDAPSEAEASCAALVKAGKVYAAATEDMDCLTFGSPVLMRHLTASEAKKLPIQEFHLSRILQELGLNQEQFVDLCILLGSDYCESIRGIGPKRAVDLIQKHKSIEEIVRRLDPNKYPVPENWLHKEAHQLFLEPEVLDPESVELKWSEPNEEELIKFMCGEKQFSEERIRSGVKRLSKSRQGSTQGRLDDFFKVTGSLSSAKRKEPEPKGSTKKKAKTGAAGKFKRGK

Test [20] has as its target M-phase phosphoprotein 8 (Homo sapiens) (UniProt Q99549). As to the kind of experiment: qHTS Validation Assay for Inhibitors for MPP8 Chromodomain Interactions with Methylated Histone Tails (AID 488949; active means well fitted curve in the direction sought with a large enough effect; an effect the other way counts as inactive or inconclusive; further: potency means the concentration at half of the fitted maximal effect; nearly all actives have a fitted effect of over 55% in size). The method, boiled down: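 MPP8 (50 nM) was preincubated with biotinylated H3(1-18)K9me3 peptide (50 nM) in PBS pH 7.4, 0.01% Tween-20 for 30 min at room temperature, then with compounds for 30 min; binding was detected by AlphaScreen.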

For test [21], the target named is Glucocorticoid receptor (Homo sapiens) (UniProt P04150). As to the kind of experiment: qHTS assay for small molecule antagonists of glucocorticoid receptor signaling (AID 588533; active means well fitted inhibition curve with a large enough effect in the signal ratio, with a control signal flat, not every such curve was filed as active; the % refers to the signal ratio;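 further: cells stimulated with 2 nM dexamethasone as agonist; potency means the concentration at half of the fitted maximal effect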). An outline of the steps: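 Antagonist-mode qHTS: compound titrations added to GRE-bla HeLa cells, then dexamethasone 2 nM final; 18 h, 37 C. CCF4 FRET fluorescence normalized to dexamethasone and DMSO; IC50 from Hill fit.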
Chain of Glucocorticoid receptor (Homo sapiens) (P04150 whole entry, looked up): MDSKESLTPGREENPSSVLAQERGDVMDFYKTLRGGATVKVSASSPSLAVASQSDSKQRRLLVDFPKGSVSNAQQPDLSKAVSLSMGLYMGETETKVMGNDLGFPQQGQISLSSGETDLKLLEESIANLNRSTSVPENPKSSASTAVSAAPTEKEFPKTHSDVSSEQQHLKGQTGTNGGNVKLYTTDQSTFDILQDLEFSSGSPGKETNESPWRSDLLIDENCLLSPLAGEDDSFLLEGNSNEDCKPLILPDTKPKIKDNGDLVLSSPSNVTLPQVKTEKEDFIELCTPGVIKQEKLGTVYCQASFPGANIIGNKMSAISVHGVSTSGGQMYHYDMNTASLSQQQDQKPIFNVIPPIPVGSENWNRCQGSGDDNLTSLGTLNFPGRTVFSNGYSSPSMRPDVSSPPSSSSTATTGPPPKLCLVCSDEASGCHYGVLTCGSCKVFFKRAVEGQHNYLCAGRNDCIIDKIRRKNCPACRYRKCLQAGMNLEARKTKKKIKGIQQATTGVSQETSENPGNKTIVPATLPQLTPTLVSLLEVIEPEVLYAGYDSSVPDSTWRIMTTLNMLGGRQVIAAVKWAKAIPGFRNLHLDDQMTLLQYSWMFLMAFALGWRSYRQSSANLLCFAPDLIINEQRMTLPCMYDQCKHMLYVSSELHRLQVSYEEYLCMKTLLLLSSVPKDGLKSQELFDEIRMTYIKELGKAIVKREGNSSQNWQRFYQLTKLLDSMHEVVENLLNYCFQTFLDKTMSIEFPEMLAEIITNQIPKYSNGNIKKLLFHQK

For test [22], the target named is Peroxisome proliferator-activated receptor delta (Homo sapiens) (UniProt Q03181). Put plainly: qHTS assay for small molecule agonists of peroxisome proliferator-activated receptor delta signaling (AID 588534).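 Further: 0% = DMSO basal wells and 100% = positive control agonist at 10 µM.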 The method, boiled down:
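Agonist-mode qHTS; reporter cells, 5 hrs 37 C pre-incubation; compound titration, 18 hrs 37 C; CCF4 dye, 2 hrs RT; fluorescence read. EC50/efficacy via Hill fit.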

The nature of test [23]: qHTS assay for small molecule agonists of the antioxidant response element (ARE) signaling pathway (AID 651741; active means well fitted activation curve with a large enough effect in the signal ratio; the % refers to the signal ratio; further: potency means the concentration at half of the fitted maximal effect). The method, boiled down: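 Beta-lactamase reporter under ARE control in HepG2 cells, 2,000 per well, was induced by 16 h compound treatment at 37 C. Read-out was fluorescence from LiveBLAzer B/G FRET substrate after 2 h at room temperature.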
Test [24] is described as follows: qHTS for Activators of Parkin Expression: LOPAC Validation Assay (FLuc Reporter) (AID 720573; active means well fitted curve in the direction sought with a large enough effect; an effect the other way counts as inactive or inconclusive;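 further: 0% = DMSO and 100% = positive control compounds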). The method, boiled down:
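Neuronal cell line stably carrying FLuc/NLuc coincidence reporter under Parkin promoter; cells plated 24 h, then compounds added in 7-point dose response for 24 h at 37 C. FLuc luminescence read; normalized to DMSO and positive control (100%).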

Inconclusive results are not listed. Activity calls are given as the source filed them. Unless noted, the call rests on the fitted dose curve.

Chain of Nucleoprotein (Lymphocytic choriomeningitis virus (strain Armstrong)) (P09992 whole entry, looked up): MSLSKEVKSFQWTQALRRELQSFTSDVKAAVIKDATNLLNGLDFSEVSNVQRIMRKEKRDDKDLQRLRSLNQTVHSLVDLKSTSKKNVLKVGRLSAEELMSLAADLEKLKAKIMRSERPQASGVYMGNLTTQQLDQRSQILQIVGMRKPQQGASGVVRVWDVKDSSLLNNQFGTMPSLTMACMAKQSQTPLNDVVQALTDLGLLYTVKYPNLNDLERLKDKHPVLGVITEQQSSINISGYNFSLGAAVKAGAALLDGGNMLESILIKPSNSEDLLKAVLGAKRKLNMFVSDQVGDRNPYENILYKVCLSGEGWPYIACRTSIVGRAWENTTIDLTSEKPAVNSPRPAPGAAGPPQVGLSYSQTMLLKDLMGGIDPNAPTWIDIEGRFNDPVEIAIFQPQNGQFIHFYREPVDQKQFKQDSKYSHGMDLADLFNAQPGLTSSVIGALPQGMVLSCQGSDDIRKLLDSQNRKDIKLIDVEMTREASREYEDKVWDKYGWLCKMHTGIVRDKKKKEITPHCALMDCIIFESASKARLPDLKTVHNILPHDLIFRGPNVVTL
Chain of Cytochrome P450 3A4 (Homo sapiens) (P08684 whole entry, looked up): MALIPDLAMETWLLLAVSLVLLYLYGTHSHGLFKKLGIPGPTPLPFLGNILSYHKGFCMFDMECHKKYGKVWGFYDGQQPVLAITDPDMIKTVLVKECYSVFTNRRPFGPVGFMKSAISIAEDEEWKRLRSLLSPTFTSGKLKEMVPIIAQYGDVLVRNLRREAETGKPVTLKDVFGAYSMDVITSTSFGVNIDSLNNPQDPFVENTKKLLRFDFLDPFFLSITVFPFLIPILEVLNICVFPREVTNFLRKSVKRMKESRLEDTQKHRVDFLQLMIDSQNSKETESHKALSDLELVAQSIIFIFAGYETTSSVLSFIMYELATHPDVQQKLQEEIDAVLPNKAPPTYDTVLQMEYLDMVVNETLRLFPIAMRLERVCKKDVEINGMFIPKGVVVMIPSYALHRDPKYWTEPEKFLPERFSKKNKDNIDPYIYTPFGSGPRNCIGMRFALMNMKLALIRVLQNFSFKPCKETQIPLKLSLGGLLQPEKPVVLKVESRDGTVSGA
Chain of DNA repair nuclease/redox regulator APEX1 (Homo sapiens) (P27695 whole entry, looked up): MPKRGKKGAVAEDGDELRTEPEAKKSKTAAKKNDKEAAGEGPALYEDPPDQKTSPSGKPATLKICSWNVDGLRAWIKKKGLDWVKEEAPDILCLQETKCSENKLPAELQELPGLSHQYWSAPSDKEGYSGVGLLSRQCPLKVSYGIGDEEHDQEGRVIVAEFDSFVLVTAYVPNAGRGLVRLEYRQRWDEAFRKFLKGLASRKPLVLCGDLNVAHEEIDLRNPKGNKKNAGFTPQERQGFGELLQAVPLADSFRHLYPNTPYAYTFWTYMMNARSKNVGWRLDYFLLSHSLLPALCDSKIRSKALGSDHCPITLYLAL
Chain of M-phase phosphoprotein 8 (Homo sapiens) (Q99549 whole entry, looked up): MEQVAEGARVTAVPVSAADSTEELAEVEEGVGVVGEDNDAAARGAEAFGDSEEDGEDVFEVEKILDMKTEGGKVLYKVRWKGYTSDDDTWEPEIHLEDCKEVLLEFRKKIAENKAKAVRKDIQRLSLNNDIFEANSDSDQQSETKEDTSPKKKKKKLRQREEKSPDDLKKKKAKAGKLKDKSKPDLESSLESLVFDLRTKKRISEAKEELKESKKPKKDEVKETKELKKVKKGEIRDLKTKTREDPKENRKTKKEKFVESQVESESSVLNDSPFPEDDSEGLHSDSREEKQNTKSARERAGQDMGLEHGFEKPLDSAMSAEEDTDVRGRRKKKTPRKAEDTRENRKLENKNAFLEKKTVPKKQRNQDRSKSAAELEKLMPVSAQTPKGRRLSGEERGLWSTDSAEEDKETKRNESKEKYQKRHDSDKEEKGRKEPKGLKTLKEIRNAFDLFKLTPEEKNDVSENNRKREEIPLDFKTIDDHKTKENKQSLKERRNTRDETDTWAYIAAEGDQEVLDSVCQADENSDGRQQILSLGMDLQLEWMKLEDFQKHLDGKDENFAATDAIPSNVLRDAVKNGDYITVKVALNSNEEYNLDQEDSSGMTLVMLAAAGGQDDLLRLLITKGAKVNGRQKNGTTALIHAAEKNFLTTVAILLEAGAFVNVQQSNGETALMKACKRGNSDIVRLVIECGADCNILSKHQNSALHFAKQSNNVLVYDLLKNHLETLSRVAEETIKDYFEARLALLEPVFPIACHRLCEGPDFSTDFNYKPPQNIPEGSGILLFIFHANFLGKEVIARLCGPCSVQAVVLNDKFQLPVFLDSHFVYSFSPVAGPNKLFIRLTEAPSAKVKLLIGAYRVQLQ
Chain of Peroxisome proliferator-activated receptor delta (Homo sapiens) (Q03181 whole entry, looked up): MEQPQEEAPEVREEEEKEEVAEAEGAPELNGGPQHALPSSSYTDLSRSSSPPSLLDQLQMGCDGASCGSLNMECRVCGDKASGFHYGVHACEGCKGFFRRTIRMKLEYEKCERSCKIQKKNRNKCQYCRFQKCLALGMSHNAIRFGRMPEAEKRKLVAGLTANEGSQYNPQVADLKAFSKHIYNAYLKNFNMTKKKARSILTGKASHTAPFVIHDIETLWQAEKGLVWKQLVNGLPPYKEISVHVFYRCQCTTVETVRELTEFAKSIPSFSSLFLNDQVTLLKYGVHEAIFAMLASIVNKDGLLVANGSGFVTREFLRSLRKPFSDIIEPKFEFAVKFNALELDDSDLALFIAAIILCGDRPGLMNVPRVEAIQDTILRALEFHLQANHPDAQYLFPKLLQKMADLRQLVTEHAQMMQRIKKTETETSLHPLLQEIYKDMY
Chain of Thioredoxin reductase 1, cytoplasmic (Rattus norvegicus) (O89049 whole entry, looked up): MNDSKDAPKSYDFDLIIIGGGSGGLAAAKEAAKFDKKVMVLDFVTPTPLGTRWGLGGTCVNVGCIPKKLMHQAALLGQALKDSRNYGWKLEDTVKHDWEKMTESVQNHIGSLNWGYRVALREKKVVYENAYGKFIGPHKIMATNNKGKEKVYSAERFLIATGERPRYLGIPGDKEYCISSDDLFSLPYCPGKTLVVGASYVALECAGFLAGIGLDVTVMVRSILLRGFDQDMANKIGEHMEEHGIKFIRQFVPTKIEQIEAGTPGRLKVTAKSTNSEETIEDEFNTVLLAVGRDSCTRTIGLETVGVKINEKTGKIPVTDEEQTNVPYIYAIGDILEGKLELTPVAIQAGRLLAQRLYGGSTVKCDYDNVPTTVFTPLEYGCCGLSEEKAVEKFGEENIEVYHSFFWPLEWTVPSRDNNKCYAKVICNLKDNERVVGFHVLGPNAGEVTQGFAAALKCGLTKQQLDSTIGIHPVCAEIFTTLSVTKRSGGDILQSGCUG

In the case of `O=C1c2ccccc2-[n+]2ccc3c([nH]c4ccccc43)c21`, the Potency is 4.85 µM (active) in test [1]; 4.32 µM (active) in test [2]; 6.11 µM (active) in test [3]; 3.06 µM (active) in test [4]; 1.26 µM (active) in test [5].
As for `CNC(=O)Nc1ccc(-c2nc(N3CC4CCC(C3)O4)c3cnn(C4CCC5(CC4)OCCO5)c3n2)cc1`, the Potency in test [1] was 0.0153 µM (active); in test [2], 0.0049 µM (active); in test [3], 0.0153 µM (active); in [4] it was 0.0273 µM (active). For the same molecule, the activity change, negative = inhibition in test [5] was -83.7%.
`O=[N+]([O-])c1ccc(Nc2ccccc2-c2ccccc2)c2nonc12`: the Potency result in test [1], in test [2], in [3] and in test [4] was “inactive” each time. For the same molecule, the Potency in [5] is 7.94 µM (active).
Consider `CSc1cccc(Nc2ncc3cc(-c4c(Cl)cccc4Cl)c(=O)n(C)c3n2)c1`, for which the Potency entry in test [1], in [2], in [3] and in test [4] was “inactive” in each case. For the same molecule, the activity change, negative = inhibition in test [5] is -95.8%.
Consider `Cn1cnc(-c2cc3nccc(Oc4ccc(NC(=S)NC(=O)Cc5ccccc5)cc4F)c3s2)c1`, for which the Potency result in test [1], in test [2], in test [3] and in [4] was “inactive” in each case. In test [5], the Potency is 8.91 µM (active).
Take `Oc1ccccc1O`: the Potency result in [6], in test [17], in [22], in test [1], in test [2] and in [3] was “inactive” throughout. The Potency result in [4] was “inactive”. The call in test [7], in test [12], in [14] and in [24] was inactive. The Potency in [8] is 20 µM (active); in test [9] it was 7.94 µM (active); in test [10], 20 µM (active); in [11] it was 15.8 µM (active); in test [13], 35.5 µM (active); in [15] it was 10 µM (active). In addition, the Potency in test [16] is 10.4 µM (active); in test [18], 11.9 µM (active); in test [19] it was 5.97 µM (active); in test [20], 79.4 µM (active); in test [21], 35.5 µM (active); in test [23], 29.8 µM (active).
Regarding `O=C(Nc1cccc(Nc2ncc(Br)c(NCCc3cnc[nH]3)n2)c1)N1CCCC1`, the Potency result in test [1] and in test [4] was “inactive” in each case. The Potency in test [2] was 21.7 µM (active); in test [3] it was 27.3 µM (active). In addition, the activity change, negative = inhibition in test [5] is -97.2%.
Consider `CC1=C(C(=O)O)N2C(=O)[C@@H](NC(=O)C(N)C3=CCC=CC3)[C@H]2SC1` (stereo partly drawn), for which the Potency entry in test [17], in [1], in test [2], in test [3] and in [4] was “inactive” throughout.
Regarding `C=C/C(C)=C/[C@@]1(C)SC(=O)C(C)=C1O`, the Potency entry in [17], in test [1], in test [2], in [3] and in test [4] was “inactive” each time.
With `CC(C)(C)c1ccc(S(=O)(=O)/C=C/C#N)cc1`, in [17], the Potency is 11.2 µM (active). In addition, the Potency entry in test [1], in test [2], in test [3] and in [4] was “inactive” each time.
